# From PubChem BioAssay (NCI)
# Compounds without any hit were thinned out: in the full panel of roughly 83,000, 20% have a hit.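 Method: cells in 96-well plates; compound added at one concentration; 48 h incubation; percent growth measured; values under 10 scored active.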 Values without a mark were called inactive. The source made the active and inactive calls.
# Experiments:
# Test in all cases: NCI-60 one-dose screen, 48 h (100 = growth as untreated, 0 = no growth, -100 = all killed)
# Conditions in all cases: 10 µM unless noted
# RPMI-8226 leukemia = tested on: RPMI-8226 leukemia
# OVCAR-8 ovarian = tested on: OVCAR-8 ovarian
# OVCAR-5 ovarian = tested on: OVCAR-5 ovarian
# OVCAR-4 ovarian = tested on: OVCAR-4 ovarian
# SK-OV-3 ovarian = tested on: SK-OV-3 ovarian
# IGROV1 ovarian = tested on: IGROV1 ovarian
# HS 578T breast = tested on: HS 578T breast
# NCI/ADR-RES ovarian = tested on: NCI/ADR-RES ovarian
# OVCAR-3 ovarian = tested on: OVCAR-3 ovarian
SMILES,growth (RPMI-8226 leukemia),growth (OVCAR-8 ovarian),growth (OVCAR-5 ovarian),growth (OVCAR-4 ovarian),growth (SK-OV-3 ovarian),growth (IGROV1 ovarian),growth (HS 578T breast),growth (NCI/ADR-RES ovarian),growth (OVCAR-3 ovarian)
CN(C)c1ccc(/C=N/NC(=O)COc2cc(=O)n(C)c3ccccc23)cc1,107%,103%,94.2%,113%,112%,87%,120%,108%,–
C#C[C@]1(O)CC[C@H]2[C@@H]3CC=C4c5sc(N=C(N)N)nc5CC[C@]4(C)[C@H]3CC[C@@]21C,-29% (active),10.1%,28%,29%,-57.2% (active),14.4%,–,29.8%,-44.2% (active)
CCOc1ccc(S(=O)(=O)c2ccc(C)cc2)c2c1no[n+]2[O-],67.9%,90.7%,99.1%,67.5%,77.4%,–,78.4%,71.8%,85.2%
Cc1nc2ccc(C(=O)NCc3cc(C(=O)O)c(C)o3)cc2nc1C,108%,96.6%,99.7%,95.4%,80.2%,106%,96.8%,106%,–
CS(=O)(=O)c1ccc(N/N=C/c2c(-c3ccc(S(C)(=O)=O)cc3)[nH]c3ccc(F)cc23)cc1,-41.7% (active),26.1%,75.1%,–,54.6%,35.4%,5.71% (active),91.5%,41.7%
CNC(=O)NCC1OC(n2cnc3c(NC(=O)Nc4ccccc4)ncnc32)C2OC(C)(C)OC12 (stereo not drawn),87.2%,100%,109%,89.6%,79.3%,–,–,101%,89%
c1ccc2c(c1)nc(-n1ccnc1)c1nc3ccccc3n12,77.9%,30.4%,82.4%,68%,21.5%,52.5%,–,49.2%,78.1%
O=C1C(Cl)C(c2ccccc2Cl)N1n1cnnc1 (stereo not drawn),102%,96.2%,91.4%,97.5%,77.3%,–,87.6%,106%,102%
Cc1ccc(O)c(C(=O)c2ccccc2Cl)c1,112%,97.6%,85%,91.9%,112%,102%,–,89%,118%
C#CC[C@H](N)C(=O)O,106% [20 µM],99.2% [20 µM],93.2% [20 µM],107% [20 µM],105% [20 µM],106% [20 µM],–,108% [20 µM],–
Cc1nc2ccccc2c(/C=C/c2ccc(Cl)cc2)c1C(=O)/C=C/c1ccc(Cl)cc1,-17.4% (active),5.4% (active),-45.6% (active),0.984% (active),28.4%,-51.8% (active),-4.76% (active),-15.4% (active),–
Cc1c(C(=O)O[C@H]2[C@@H]3[C@H](C)CC[C@H]3[C@]3(C)O[C@@]2(C2CCCCC2)C[C@H]3OC(=O)CO)ccc2ccccc12,-40.7% (active),28.6%,61.1%,39.4%,62.6%,63.3%,–,8.05% (active),29.3%
CC(C)(C)Nc1c(-c2c3ccccc3cc3ccccc23)nc2ccccn12,55%,67.2%,78.5%,–,59.6%,64.2%,72%,82.9%,72.3%
Clc1ccc2c(NCCCN3CCN(c4nc(N5CCOCC5)nc5ccccc45)CC3)ccnc2c1,-39.5% (active),16.1%,60.6%,50.3%,108%,50.4%,–,25.1%,-40.8% (active)
CCN(CC)CC(O)CNc1c2ccc(Cl)cc2nc2ccc(OC)cc12 (stereo not drawn),-30.9% (active),-40.3% (active),-25.3% (active),-4.45% (active),–,-24.9% (active),38.3%,-24.4% (active),-23.9% (active)
COc1ccc(-c2nnc(SCC(=O)NC3=NN=C(c4ccccc4)CS3)o2)cc1,–,83%,102%,100%,93.5%,–,97.3%,104%,107%

SMILES,growth (RPMI-8226 leukemia),growth (OVCAR-8 ovarian),growth (OVCAR-5 ovarian),growth (OVCAR-4 ovarian),growth (SK-OV-3 ovarian),growth (IGROV1 ovarian),growth (HS 578T breast),growth (NCI/ADR-RES ovarian),growth (OVCAR-3 ovarian)
Cc1nc(-c2ccccc2)cc2c(O)c(C(=O)N/N=C/c3ccc(N(C)C)cc3)[nH]c(=O)c12,–,67.3%,85.4%,26.6%,105%,49.8%,73.2%,66.9%,71%
O=C1CSC(c2ccccc2Cl)N1c1nnc(Cn2cnnc2)o1 (stereo not drawn),55.1%,–,63%,68.6%,49%,74.7%,82.3%,8.38% (active),44.1%
COc1ccc(/C=N/NC(=O)Cn2c(-c3ccc(S(C)(=O)=O)cc3)nc3cc(Cl)ccc32)cc1,9.21% (active),19.7%,–,–,12.6%,33.3%,36.8%,5.86% (active),-1.53% (active)
C=C1C(=O)O[C@H]2[C@H]1CC/C(Cn1cc(CNCCc3c[nH]c4ccccc34)nn1)=C\CC[C@@]1(C)O[C@@H]21,76.5%,92.5%,88.8%,–,80.9%,68.8%,92.4%,99.9%,69.4%
CC(C)n1nc(C#Cc2cccc(NC(=O)c3cccc(C(F)(F)F)c3)c2)c2c(N)ncnc21,–,-12.7% (active),-27.5% (active),11.4%,-51.6% (active),-61.6% (active),-31.2% (active),-13% (active),1.38% (active)
N#C/C(=C\c1ccc(Br)cc1)n1nnc2cc(Cl)c(Cl)cc21,–,22.2%,46.2%,21.6%,–,23.3%,–,7.03% (active),5.17% (active)
CC(=O)Nc1ccc(-c2cc3c(NCc4ccc(F)cc4)ncnc3s2)cc1,–,26.9%,78.1%,44.5%,69.5%,61.1%,70.3%,69.4%,81.6%
N#Cc1cnn2c(-c3ccc(Cl)cc3)nc(NCCc3ccccc3)nc12,–,88.8%,101%,–,74.5%,83.4%,99.6%,90.1%,99.2%
CCCCOc1ccc(NC(=O)n2nc(N=NN(C)C)c3ccc(Cl)cc32)cc1,92.7%,105%,–,96.6%,86%,82.8%,93.6%,98.3%,104%
CCN(CC)N=Nc1nn(C(=O)Nc2ccc(Cc3ccccc3)cc2)c2ccc(Cl)cc12,57.1%,69.3%,–,–,92.2%,–,91.5%,82.1%,87.6%
CCCCN(Cc1ccc(C(=O)NO)cc1)C(=O)Nc1ccc(OCCCCCCCCCn2cc(CCCCC(=O)N[C@H](C(=O)N3C[C@H](O)C[C@H]3C(=O)NCc3ccc(-c4scnc4C)cc3)C(C)(C)C)nn2)cc1,–,50.3%,96.8%,49.3%,53.9%,16.8%,40.8%,97.3%,3.45% (active)
O=C(CCc1nc(-c2cccc(Cl)c2)no1)Nc1ccccn1,–,106%,100%,107%,104%,90.4%,93.8%,95%,108%
C=C1C(=O)O[C@H]2[C@H]1CC/C(COC(=O)/C=C\C(=O)NCc1ccc(Cn3c(=O)sn(-c4ccc(C#N)cc4)c3=O)cc1)=C\CC[C@@]1(C)O[C@@H]21,–,-10.9% (active),-83.9% (active),-81.1% (active),37.8%,-98.7% (active),-24.9% (active),0.213% (active),-90.1% (active)
CN1CCN(C(=O)[C@@]2(C)CC[C@]3(C)CC[C@]4(C)C(=CC[C@@H]5[C@@]6(C)C/C(=C/c7ccncc7)C(=O)C(C)(C)[C@@H]6CC[C@]54C)[C@@H]3C2)CC1,–,50.9%,88.2%,37.9%,55.2%,56.7%,54%,62.1%,50.7%
COc1ccc(Oc2nc(Nc3ccc(N4CCOCC4)nc3)ncc2NC(=O)c2cc(OC)cc(OC)c2)cc1,–,77.8%,105%,78.2%,88.6%,80%,–,76%,82.7%
